Source: PubChem (several laboratories)
Mtb hypoxia rep – PubChem AID 1159583; M. tuberculosis hypoxia-regulated fluorescent reporter, fluorescence; hit rate 0.1% among 300,000; fluorescence inhibition, % (test concentration not listed); in the data active means fluorescence inhibition mostly above about 23%, no sharp cut-off; inactive means mostly below about 17%
PrP UTR inh – inhibition of PrP 5' UTR reporter expression | cell-based PrP 5' UTR mRNA reporter, plate reader | inhibition, % (test concentration not listed) | hit rate 0.35% among 340,000 | AID 488862, 2010; in the data active means inhibition above about 52%; further: 0 = median of the neutral control wells
Y pestis TopoI – Yersinia pestis topoisomerase I inhibitors, primary screen, biochemical, cleavage product accumulation, plate reader, single point. hit rate 0.064% among 360,000. Y. pestis Topo-I cleavage product accumulation. DNA topoisomerase I (Yersinia pestis CO92). activity, % at 10 µM; in the data active means activity above about 50%, passing the limit was not always enough
PrPC TRFRET – inhibitors of human cell surface prion protein PrPC, primary screen, cell-based, TR-FRET | TR-FRET read-out | hit rate 0.43% among 370,000 | inhibition, % at 13.8 µM | Major prion protein (Homo sapiens), P04156; in the data active means inhibition above about 24%; further: 0% = median of the test wells and 100% = reference compound wells
GDH-TPI counter – GDH-TPI coupling enzyme inhibitors, primary screen, artefact control for M. tuberculosis FBA inhibitor project, biochemical, absorbance, full deck | inhibition, % at 4.8 µM | hit rate 1.2% among 360,000 | GDH-TPI coupled enzyme counterscreen, NADH absorbance; in the data active means inhibition above about 30%;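 further: 0% = DMSO wells and 100% = wells lacking the enzyme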
Mtb FBA inh – Mtb FBA enzyme inhibitors, primary screen, biochemical, fluorescence, strain H37Rv | hit rate 2.3% among 360,000 | inhibition, % at 1 µM | AID 588726, 2011 | purified M. tuberculosis FBA, fluorescence read-out; in the data active means inhibition above about 27%;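 further: 0% = vehicle and 100% = reference inhibitor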
Target sequence (P9WQA3 whole entry, looked up): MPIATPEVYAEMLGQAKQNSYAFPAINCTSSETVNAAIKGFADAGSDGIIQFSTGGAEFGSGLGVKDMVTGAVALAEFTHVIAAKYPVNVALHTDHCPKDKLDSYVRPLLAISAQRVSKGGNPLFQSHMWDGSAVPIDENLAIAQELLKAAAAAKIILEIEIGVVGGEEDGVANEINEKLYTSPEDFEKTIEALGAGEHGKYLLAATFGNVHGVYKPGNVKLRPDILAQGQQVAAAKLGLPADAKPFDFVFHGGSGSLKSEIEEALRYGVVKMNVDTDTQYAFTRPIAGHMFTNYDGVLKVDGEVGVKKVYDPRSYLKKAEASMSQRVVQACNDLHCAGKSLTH
An asterisk follows results filed as active; . = not tested or not shown; + = active, no number. Shown are actives, neighbours in structure and some others; about 3.8% of the full set was active somewhere.

SMILES | Mtb hypoxia rep | PrP UTR inh | Y pestis TopoI | PrPC TRFRET | GDH-TPI counter | Mtb FBA inh
COc1ccc(C=NNC(=O)c2sccc2OCc2ccc(F)cc2)cc1OC | 7.7 | . | . | . | . | .
CCCCCCCCNS(=O)(=O)CCNCc1ccccc1OC | . | -13.3 | 52.8* | 1.4 | -6.2 | 1.8
CCCNC(=O)/C(C#N)=C1\N=C(NC(=O)c2ccco2)c2ccccc21 | 3.0 | -16.2 | -10.8 | -16.7 | 35.4* | -4.5
CCOC1OC(C(=O)N2CCN(C)CC2)=CC(c2ccc3c(c2)OCO3)C1CCCO (stereo not drawn) | 10.5 | . | . | . | . | .
CCCCOC(=O)c1cc(-c2ccc(/C=N/n3cnnc3)o2)ccc1Cl | . | -26.5 | 38.6 | -2.1 | 31.5* | 0.8
COc1ccc2cc(C(=O)C3CCCN(C(=O)c4cccnc4)C3)ccc2c1 (stereo not drawn) | 11.7 | -19.1 | 22.4 | 16.3 | 17.7 | 162.9*
CC(=O)Nc1ccc(Nc2nc(C)nc3c2oc2ccccc23)cc1 | 13.0 | -10.7 | -10.8 | 6.8 | 22.4 | -0.9
COc1ccc(/C=N/NC(=O)c2[nH]c(C)c(C(=O)N/N=C/c3ccc(OC)cc3)c2C)cc1 | . | -22.3 | 7.5 | -6.5 | 100.0* | -2.6
CC(C)c1cc2cc3ccc(=O)oc3cc2o1 | -3.6 | -33.2 | 5.0 | 7.7 | 11.2 | 17.1
CCOCCCNC(=O)c1c(N)n(-c2ccc(S(N)(=O)=O)cc2)c2nc3ccccc3nc12 | . | -9.5 | 24.1 | -2.6 | 6.0 | 32.6*
NC(=O)c1nn(-c2ccccc2)c(=O)cc1O | 3.9 | 10.6 | -3.1 | -0.6 | 7.6 | -0.2
O=C(Nc1ccccc1)C1CCCN1/C=C/C(=O)C(F)(F)F (stereo not drawn) | 0.5 | -5.0 | -2.0 | 0.6 | 43.9* | 2.4
O=C(NCCc1ccccc1)c1cc2sccc2n1Cc1ccccc1 | . | -11.4 | 36.3 | 10.4 | 4.2 | 156.2*
COc1ccc(C=CC(=O)Nc2ccccc2C(=O)O)cc1OC | 3.7 | . | . | . | . | .
COc1ccccc1NN=Cc1ccc2c(c1)OCO2 | 16.7 | . | . | . | . | .
COC(=O)c1ccccc1NC(=S)NC(NC(=O)c1ccco1)C(Cl)(Cl)Cl (stereo not drawn) | -3.5 | -2.2 | 5.6 | . | 15.0 | 6.4
CCOC(=O)Cc1csc(SCC(=O)Nc2cccc(Cl)c2)n1 | . | -14.4 | 4.9 | 1.4 | 11.2 | 5.2
CCNc1nc(NCC)nc(N/N=C/c2ccc(N(C)C)cc2)n1 | . | -6.3 | -20.2 | -4.2 | 37.5* | 24.4
O=C(NN=Cc1ccc2ncccc2c1)c1ccco1 | 0.2 | . | . | . | . | .
CC(=NNS(=O)(=O)c1ccc(Cl)cc1)c1ccncc1 | 8.5 | . | . | . | . | .
CCc1noc(C)c1C(=O)NCCN1C(=O)S/C(=C\c2ccc(OC)cc2)C1=O | -5.3 | -53.4 | 19.4 | -0.9 | 30.8* | -4.6
COc1ccc(-n2nc(N)c(C(N)=O)n2)cc1 | -2.9 | -26.9 | 2.9 | -2.0 | 13.2 | +
O=c1[nH]c(=S)n(Cc2ccc(F)cc2)c(O)c1C=NCCCn1ccnc1 | -13.0 | -19.2 | 5.9 | -7.1 | 31.0* | -1.6
C(=Cc1cccnc1)c1ccncc1 | 18.0 | -21.5 | -1.1 | -19.7 | 0.8 | -2.1
COc1cccc2sc3ccc(C#Cc4ccc(N)cc4)cc3c(=O)c12 | 1.4 | -5.0 | -1.6 | 20.1 | 18.7 | 1.3
SMILES | Mtb hypoxia rep | PrP UTR inh | Y pestis TopoI | PrPC TRFRET | GDH-TPI counter | Mtb FBA inh
COc1cc(/C=C/C(=O)Nc2nc3ccc(S(=O)(=O)N(C)C)cc3s2)cc(OC)c1OC | . | -19.4 | -1.7 | -0.5 | 47.8* | 25.4
O=C(CN1CCN(Cc2ccccc2Cl)CC1)N/N=C/C=C/c1ccco1 | . | . | 6.9 | 6.5 | 61.4* | -2.2
COc1ccccc1/C=C/C=NNC(=O)c1ccco1 | -2.9 | . | . | . | . | .
CCOC(=O)c1sc(NC(=O)c2ccco2)nc1-c1ccccc1 | 4.0 | -28.1 | 8.4 | 8.6 | 34.7* | 1.1
CC(C)CNC(=O)/C(C#N)=C1\N=C(NC(=O)c2ccco2)c2ccccc21 | 3.9 | -35.7 | 0.1 | -21.6 | 29.3 | -2.2
C=CCOc1ccc(/C=C2\SC(N3CCCCC3)=NC2=O)cc1 | -3.4 | -19.0 | 3.1 | -5.2 | 38.2* | 1.0
Nc1ccc2ncccc2c1N | 3.2 | -14.6 | -30.7 | 0.6 | -3.4 | -3.6
Cc1nc2ccccn2c1C(=O)NCCCN1CCOCC1 | 0.3 | -1.7 | -2.4 | -0.6 | 6.3 | 2.5
